As a reminder, the inhibition is the relative decrease from the control value, in per cent.

The values that follow come from PubChem BioAssay.

Experiment [1] is described as follows: NFkB reporter suppression in cystic fibrosis bronchial cells – cell-based, uHTS hits, panel, cytotoxicity readout, dose response (AID 624344). To be noted: CF bronchial epithelial cells, PAF-induced NFkB reporter inhibition, with PAF, run 1; at 79 µM (top of the series) unless noted.
Experiment in experiment [2]: as above
To be noted: CF bronchial epithelial cells, PAF-induced NFkB reporter inhibition, with PAF, run 2; at 79 µM (top of the series) unless noted.

For a further experiment, the system named is Cytotoxicity. The experiment is described as above. To be noted: CF bronchial epithelial cells; run 1, at 19.8 µM (top of the series).
For experiment [3], the target named is Tumor necrosis factor receptor superfamily member 10B (Homo sapiens) (UniProt O14763). The experiment in a line: viability loss of caspase-8 NB7 cells with TRAIL – with/without TRAIL, luminescence panel, confirmation (AID 651596; in the data active means activity above about 50%). To be noted: NB7 neuroblastoma + caspase-8, TRAIL sensitization, NB7 Caspase-8, with TRAIL, mean of runs, at 10 µM, stronger effect = higher value.
Chain of Tumor necrosis factor receptor superfamily member 10B (Homo sapiens) (O14763 whole entry, looked up): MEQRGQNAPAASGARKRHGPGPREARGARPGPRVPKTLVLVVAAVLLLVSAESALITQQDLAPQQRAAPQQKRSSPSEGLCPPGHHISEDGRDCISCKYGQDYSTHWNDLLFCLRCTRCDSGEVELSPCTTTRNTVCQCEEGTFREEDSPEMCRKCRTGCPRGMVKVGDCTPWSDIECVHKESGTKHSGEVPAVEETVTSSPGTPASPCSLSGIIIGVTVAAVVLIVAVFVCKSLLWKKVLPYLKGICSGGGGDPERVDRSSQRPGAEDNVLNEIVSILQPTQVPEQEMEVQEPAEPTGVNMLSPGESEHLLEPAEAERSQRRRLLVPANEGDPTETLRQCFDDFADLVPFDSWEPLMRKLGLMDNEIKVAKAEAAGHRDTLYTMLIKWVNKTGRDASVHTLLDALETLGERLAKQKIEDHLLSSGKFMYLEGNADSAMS

Experiment in experiment [4]: as above
To be noted: NB7 neuroblastoma + caspase-8, without TRAIL, NB7 Caspase-8, without TRAIL, mean of runs, at 10 µM.

Experiment [5] in a line: HIF-2a driven luciferase blockers, single dose – luminescence, 786-0 RCC cells, confirmation (AID 651580;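 active means mean inhibition across four replicates of at least 40 percent at the single tested concentration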). As to conditions: HIF-2a luciferase reporter luminescence, overnight, at 18.8 µM, stronger effect = higher value. Background: In a reporter assay the amount or activity of a reporter protein is the signal.
The nature of experiment [6]: HIF-1a luciferase reporter signal reduction – MiaPaCa-2 cells, single concentration, counter-screen for HIF-2a inhibitor project, confirmation (AID 651589). To be noted: MiaPaCa-2 HIF-1a luciferase reporter, desferoxamine, overnight; at 18.8 µM; stronger effect = higher value.

Structures are written as SMILES. Some of the results follow. The source made the active and inactive calls.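 How the source made its calls, unless noted: active means mean inhibition of the reporter signal across four replicates at the single tested dose of 50% or more; inactive means the rest.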

Take `Brc1ccc2ncnc(NCc3ccco3)c2c1`: the inhibition was 109% in experiment [1] and 105% in experiment [2].

For `COc1cc(CN(C)c2ccc(S(=O)(=O)N3CCCC3)cn2)ccc1OC(F)F`, the inhibition in experiment [1] is 82.4%; in experiment [2], 98.6%.

Turning to `CC1(C)CC(=O)C=C(NC2=CC3OC(c4ccccc4)OCC3OC2=O)C1` (configuration not stated), the inhibition in experiment [1] was 103%; in experiment [2], 114%.

For `CCOc1cccc(-c2nnc3sc(C4CCCCC4)nn23)c1`, the inhibition in experiment [1] was found to be 102%; in experiment [2], 116%.

In the case of `O=C1NC(=S)N/C1=C/c1cccnc1`, the inhibition is 97.5% in experiment [1] and 103% in experiment [2].

Take `Cc1c(-c2ccccc2)oc2c(C(=O)N3CCN(c4ccc([N+](=O)[O-])cc4)CC3)cccc2c1=O`: the inhibition in experiment [1] is 105%; in experiment [2], 93.8%.

Take `O=C(c1nnsc1S(=O)c1ccc(Cl)cc1)N1CCOCC1` (configuration not stated): the inhibition in experiment [1] amounted to 95.6%; in experiment [2], 110% [at 19.8 µM].

With `CC(C)C[C@@H](CN1CCCC1CN1C(=S)NC[C@@H]1Cc1ccc(O)cc1)N1C[C@H](Cc2ccc(O)cc2)N(CC2CCCCC2)C1=S` (some centres not stated), the inhibition came out at 102% in experiment [1] and 107% in experiment [2].

Consider `CC(C)Cc1nc2oc3c(NCC4CCCO4)ncnc3c2c2c1CCC2` (configuration not stated), for which the figures for the inhibition in experiment [1] and in experiment [2] were 101% and 98.5%, respectively.

For `CC(=O)OC1CCC2(C)C(CCC3C4CC=C(C(C)=O)C4(C)OC(=O)CC32)C1` (configuration not stated), the inhibition worked out at 99.2% in experiment [1] and 104% in experiment [2].

For `Cc1ccc(Sc2c(C=O)c3ccccc3n2C)cc1`, the inhibition in experiment [1] came out at 105%; in experiment [2], 104%.

As to `CC(=O)Oc1ccc(N(C(C)=O)S(=O)(=O)c2ccc(Cl)cc2)c2ccccc12`, the inhibition in experiment [1] amounted to 99.9%; in experiment [2], 108%.

On to `COc1ccc2[nH]c3c(c2c1)CCN1C(=O)C(CC(=O)NCCC2=CCCCC2)C[C@H](C(=O)N2CCCCC2)[C@@]31CCc1ccccc1` (some centres not stated), for which the results for the inhibition in experiment [1] and in experiment [2] were 104% and 40.2% [at 39.5 µM], respectively.

As to `CC1(C)CC(=O)C(C2C3=C(CC(C)(C)CC3=O)Oc3c(Br)cc(Br)cc32)=C(O)C1` (configuration not stated), the inhibition in experiment [1] is 104%; in experiment [2], 111%.

Turning to `COc1ccc(N=Cc2cc3c(cc2O)OC(N)=C(C#N)C3c2ccccc2)cc1` (configuration not stated), the inhibition in experiment [1] came to 76.8%; in experiment [2] it was 47.7%.

On to `CS(=O)(=O)Nc1ccc(-c2cnc3cccnn23)cc1`, for which the inhibition came to 95.8% in experiment [1] and 102% in experiment [2].

In the case of `C=CC(=O)Nc1cccc(Oc2ncnc3[nH]cc(-c4cnc5ccccc5c4)c23)c1`, the inhibition turned out to be 102% in experiment [1] and 109% in experiment [2].

Consider `CN(C)CCCN(C(=O)CCSc1ccccc1)c1nc2cc3c(cc2s1)OCO3`, for which the inhibition in experiment [1] was 106%; in experiment [2], 116%.

As for `FC(F)(F)c1nnc2c(Sc3ccccc3)nc3ccccc3n12`, the inhibition in experiment [1] came out at 92.8%; in experiment [2], 88.4%.

Consider `O=C(CCl)N(Cc1cc(=O)[nH]c2ccccc12)c1ccccc1`, for which the inhibition was 68.3% in experiment [1] and 83.6% in experiment [2].

With `COc1cccc(-c2cnc3c(NC=O)cc(-c4ccc(OC)cc4OC)cn23)c1`, the figures for the inhibition in experiment [1] and in experiment [2] were 98.2% and 86.1%, respectively.

Turning to `O=C1N(c2ccccc2C(F)(F)F)O[C@@]1(c1ccccc1)C1CCCCC1`, the inhibition in experiment [1] stood at 99.3%; in experiment [2], 105%.

Take `ON=C1c2ccccc2-c2ccccc21`: the inhibition was 95.8% in experiment [1] and 106% in experiment [2].

Regarding `O=C(NCc1ccco1)c1nc2c(nnn2Cc2ccccc2Cl)c(=O)[nH]1`, the results for the inhibition in experiment [1] and in experiment [2] were 115% and 107%, respectively.

On to `Cc1ccc(NC(=O)c2cc(C(=O)c3cc(Cl)ccc3O)cn(-c3ccc(C)cc3)c2=O)cc1`, for which the figures for the inhibition in experiment [1] and in experiment [2] were 65.5% and 96.9%, respectively.

In the case of `O=C(Nc1ccc(F)cc1)Nc1ccc(N2CCCC2)c(S(=O)(=O)Nc2ccccc2Cl)c1`, the inhibition in experiment [1] is 111%; in experiment [2] it was 89.3%.

Consider `COc1ccc(C2=Nn3c(nnc3-c3ccccc3OC)SC2)cc1OC1CCOC1` (configuration not stated), for which the inhibition in experiment [1] and in experiment [2] was 92.2% throughout.

On to `Cc1cc(C)c(O)c(CN(C)Cc2cc(Cl)cc(Cl)c2O)c1`, for which, in the experiment on Cytotoxicity, the inhibition worked out at 12%.

With `Cc1ccc(C(=O)Nc2cccc(C(F)(F)F)c2)cc1NC(=O)c1nccnc1N`, the values for the inhibition in experiment [1] and in experiment [2] were 75.2% and 76%, respectively. Moreover, the results for the activity in experiment [3] and in experiment [4] were 50.6% and 39%, respectively.

For the compound `OCCN1CCN(C(=S)c2ccc(-c3ccccc3)cc2)CC1`, the inhibition was 93% (active) in experiment [5] and 69.1% (active) in experiment [6].

Take `Cc1ccccc1C(CC(=O)c1cccs1)C(C#N)C#N` (configuration not stated): the inhibition was 28.4% (inactive) in experiment [5] and 100% (active) in experiment [6].

With `CC[C@@H](C)[C@H](NC(=O)CCc1c(C)c2cc3c4c(oc3c(C)c2oc1=O)CCCC4)C(=O)O`, the inhibition in experiment [5] was 68.5% (active); in experiment [6], 44.4% (inactive).

For the compound `COC(=O)c1c(NC(=O)CCCC(=O)O)sc2c1CCCCC2`, the inhibition is 41.2% (active) in experiment [5] and 27.3% (inactive) in experiment [6].

Regarding `CCCc1[nH]nc2c1C(C1CC=CCC1)C(C#N)=C(N)O2` (configuration not stated), the inhibition is 8.58% (inactive) in experiment [5] and 39.6% (inactive) in experiment [6].

Take `NC(N)=Nc1nc(-c2ccccc2)c2cc(Cl)ccc2n1`: the values for the inhibition in experiment [5] and in experiment [6] were 17.8% (inactive) and 107% (active), respectively.

With `Cc1nn(-c2ccccc2)c(Cl)c1C(=O)N1CCN(c2ncnc3c2cnn3-c2ccccc2)CC1`, the values for the inhibition in experiment [1] and in experiment [2] were 114% and 98.4%, respectively. Also, the activity in experiment [3] came to 82%; in experiment [4] it was 59.6%.

`COc1cccc2c(C)c(C(=O)O)[nH]c12`: the inhibition in experiment [5] is 35.5% (inactive); in experiment [6], 37.3% (inactive).

Regarding `COc1cc(NC(=O)Cn2ncc(Cl)c(Cl)c2=O)c(C)cc1[N+](=O)[O-]`, the inhibition is 97.1% in experiment [1] and 91.1% in experiment [2]. In addition, the activity in experiment [3] was 99.2%; in experiment [4] it was 99.3%.

Take `O=C(NCCC1=CCCCC1)c1coc(=O)c(Br)c1`: the inhibition in experiment [1] worked out at 79.7%; in experiment [2] it was 74.3%. Besides, the activity in experiment [3] was 76.4%; in experiment [4], 22.7%.

For the compound `CCN(CC)CCCC(C)n1c2nc(=O)[nH]c(=O)c-2nc2cc(Cl)ccc21` (configuration not stated), the values for the inhibition in experiment [5] and in experiment [6] were 97.9% (active) and 50% (inactive), respectively.
